# In the supplement of paper PMC9492666:
# Columns and labels:
# HCC1937 = test: relative cell viability, compound + erastin, vs DMSO (fraction of DMSO control); higher = less growth inhibition; conditions: 72 h
# MDA-MB-231 = test: as above; conditions: 72 h
# 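Note: viability read by CCK-8 kit in 96-well plates, part of a combination screen pairing lipid-metabolism-targeting compounds with erastin.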
Structure (SMILES),relative cell viability (HCC1937),relative cell viability (MDA-MB-231)
COc1cc(F)c(C(C)C)cc1-c1ccc(C(F)(F)F)cc1CN1C(=O)O[C@H](c2cc(C(F)(F)F)cc(C(F)(F)F)c2)[C@@H]1C [Anacetrapib] + CCOc1ccccc1-n1c(C(C)N2CCN(C(=O)COc3ccc(Cl)cc3)CC2)nc2ccccc2c1=O [erastin],0.557,0.639
CC(C)=CCC[C@](C)(O[C@@H]1O[C@H](CO)[C@@H](O)[C@H](O)[C@H]1O)[C@H]1CC[C@]2(C)[C@@H]1[C@H](O)C[C@@H]1[C@@]3(C)CC[C@H](O[C@@H]4O[C@H](CO)[C@@H](O)[C@H](O)[C@H]4O[C@@H]4O[C@H](CO)[C@@H](O)[C@H](O)[C@H]4O)C(C)(C)[C@@H]3CC[C@]12C [Ginsenoside Rd] + CCOc1ccccc1-n1c(C(C)N2CCN(C(=O)COc3ccc(Cl)cc3)CC2)nc2ccccc2c1=O [erastin],0.355,0.317
O=C(CBr)c1ccc(O)cc1 [PTP Inhibitor I] + CCOc1ccccc1-n1c(C(C)N2CCN(C(=O)COc3ccc(Cl)cc3)CC2)nc2ccccc2c1=O [erastin],0.717,0.64
COCCNC(=O)Nc1ccc2nc(-c3cccs3)c(-c3cccs3)nc2c1 [Ac-CoA Synthase Inhibitor1] + CCOc1ccccc1-n1c(C(C)N2CCN(C(=O)COc3ccc(Cl)cc3)CC2)nc2ccccc2c1=O [erastin],0.597,0.669
Cc1coc2c1C(=O)C(=O)c1c-2ccc2c(C)cccc12 [Tanshinone I] + CCOc1ccccc1-n1c(C(C)N2CCN(C(=O)COc3ccc(Cl)cc3)CC2)nc2ccccc2c1=O [erastin],0.226,0.396
